Screening results: PubChem, several laboratories
CYP2C9 inh – blocks human cytochrome P450 2C9; AID 777; inhibition, % at 5 µM; 96,000 compounds, 20% hits; CYP2C9 Supersomes, luciferin-H conversion, luminescence; P11712;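 active = blocking of liver enzyme CYP2C9 beyond about 50% at 5 µM, limit read from the data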
Target sequence (P11712 whole entry, looked up): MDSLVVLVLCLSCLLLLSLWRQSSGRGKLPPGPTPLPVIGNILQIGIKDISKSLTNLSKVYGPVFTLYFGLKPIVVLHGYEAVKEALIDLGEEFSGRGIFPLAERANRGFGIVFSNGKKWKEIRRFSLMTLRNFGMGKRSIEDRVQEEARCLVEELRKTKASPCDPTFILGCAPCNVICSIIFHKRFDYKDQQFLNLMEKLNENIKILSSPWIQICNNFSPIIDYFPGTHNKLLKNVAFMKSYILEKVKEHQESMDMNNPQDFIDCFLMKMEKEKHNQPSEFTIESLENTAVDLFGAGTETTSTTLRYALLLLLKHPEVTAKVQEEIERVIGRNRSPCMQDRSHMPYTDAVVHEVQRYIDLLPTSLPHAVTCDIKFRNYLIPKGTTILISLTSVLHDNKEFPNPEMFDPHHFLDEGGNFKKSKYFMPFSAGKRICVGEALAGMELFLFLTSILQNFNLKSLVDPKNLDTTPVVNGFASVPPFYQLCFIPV
CYP2C19 inh – inhibitors of human CYP2C19 | P33261 | inhibition, % at 5 µM | 96,000 compounds, 21% hits | AID 778 | CYP2C19 Supersomes, luciferin-H EGE luminescence, 30 min;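 active = CYP2C19 inhibition above a set limit at 5 µM in the primary screen, cut at about 50% in these data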;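 note: plate controls were negative control wells for no effect and 2.5 mM tranylcypromine positive control for full effect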
Measles CPE – protection of cells from measles virus; Measles virus-infected cells, CPE protection, absorbance; protection (pct of control), % at 4 µM; 140,000 compounds, 1.5% hits; AID 841; in the data active = protection mostly above about 24%, no sharp cut-off; inactive = mostly below about 26%
CYP2C9 act – increases human cytochrome P450 2C9 activity; recombinant CYP2C9, luciferin-H conversion, luminescence; stronger effect = higher value; factor 1 = untreated enzyme, 0 = blocked; activation factor at 5 µM; 96,000 compounds, 1.4% hits;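 active = activation factor of 2 or more for CYP2C9 at a 5 µM dose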;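 note: 0 = sulfaphenazole-blocked wells and 1 = vehicle-only wells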
CYP2C19 act – increases human CYP2C19 enzyme activity; P33261; 96,000 tested, under 10 active; recombinant CYP2C19, luciferin-H EGE luminescence; stronger effect = higher value; 0 = fully inhibited enzyme, 1 = untreated enzyme; AID 1025; activation factor at 5 µM;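 active = activation factor of at least 2 at 5 µM in the primary screen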;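 note: 0 = wells with 2.5 mM tranylcypromine and 1 = vehicle-only wells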
An asterisk follows results filed as active; . = not tested or not shown. Only some compounds are listed: those with a hit (about 22% of all), similar ones and a draw of the others.

SMILES	CYP2C9 inh	CYP2C19 inh	Measles CPE	CYP2C9 act	CYP2C19 act
COC(=O)c1ccc2c(=O)[nH]c(CN3c4ccccc4CC3C)nc2c1 (configuration not stated)	82*	22	6	0.2	0.8
COc1ccc(Cl)cc1NC(=O)CSc1nnc(COc2ccccc2)n1N	-58	44	8	1.6	0.6
O=C1c2ccc(Oc3ccc4c(c3)C(=O)N(CCCCO)C4=O)cc2C(=O)N1CCCCO	86*	84*	12	0.1	0.2
COC(=O)COc1ccc(S(=O)(=O)NCCC2=CCCCC2)cc1	69*	95*	27	0.3	0
O=C(Cc1ccccc1)n1nc(-c2ccco2)nc1SCc1ccccc1	30	68*	4	0.7	0.3
Cc1cc(N2C(=O)C3C4CC(C(Br)C4Br)C3C2=O)no1 (configuration not stated)	.	.	32*	.	.
CCOC(=O)Cn1c(=O)oc2cc(S(=O)(=O)Nc3cc(Cl)ccc3OC)ccc21	61*	36	12	0.4	0.6
CCOC(=O)c1c(NC(=O)CSc2nnc(-c3c[nH]c4ccccc34)n2CC)sc2c1CCCC2	.	.	10	.	.
Cc1ccc(/C=N/NC(=O)c2ccccc2OCc2ccc(F)cc2)o1	.	.	22	.	.
O=C(Nc1cc(Cl)ccn1)C1CCN(S(=O)(=O)c2cccs2)CC1	-10	34	7	1.1	0.7
O=C(Nc1nc(-c2cccs2)cs1)c1ccc(S(=O)(=O)N2CCCC2)cc1	57*	43	4	0.4	0.6
CC1(C)CC(=O)C2=C(C1)NC1=C(C(=O)c3ccccc31)C2c1ccccc1 (configuration not stated)	.	.	24	.	.
COc1cccc(-c2nnc(SCc3ccccn3)n2C)c1	30	-2	30	0.7	1
CCOC(Cn1c(-c2ccc(OC)cc2)nc2ccccc21)OCC	86*	50	18	0.1	0.5
COc1ccc2c(c1OC)C(=O)OC2Nc1ccccn1 (configuration not stated)	-15	-17	0	1.1	1.2
CC(C)NC(=O)CSCc1cccc(Br)c1	2	42	1	1	0.6
O=c1c2ccccc2nc2n1C(CSCc1ccc(Cl)cc1Cl)CS2 (configuration not stated)	22	64*	16	0.8	0.4
CN1c2ccccc2C(C)(C)C12C=Nc1c(ccc3ccccc13)O2 (configuration not stated)	33	7	7	0.7	0.9
CN(Cc1ccco1)C(=O)Cn1c(=O)oc2cc(S(=O)(=O)NCc3ccccc3)ccc21	1	98*	15	1	0
COc1nc(OCCNC(=O)Nc2ccccc2)nc(N(C)C)n1	46	71*	3	0.5	0.3
Cc1cc(NC(=O)CN2C(=O)S/C(=C\c3ccccc3)C2=O)no1	.	.	31*	.	.
N#Cc1nc(COc2ccc(Cl)cc2)oc1N1CCCCCC1	97*	89*	0	0	0.1
C/C(N)=C(/C#N)C(=O)COC(=O)CC1CCCC1	41	88*	.	0.6	0.1
COC(=O)c1cn(-c2ccccc2)nc1-c1ccccc1	21	16	7	0.8	0.8
CCc1cccc(CC)c1NC(=O)C1CC(=O)N(c2ccc3c(c2)OCCO3)C1 (configuration not stated)	89*	74*	6	0.1	0.3
SMILES	CYP2C9 inh	CYP2C19 inh	Measles CPE	CYP2C9 act	CYP2C19 act
Cc1ccsc1CN1CCN(c2ccccn2)CC1	70*	93*	3	0.3	0.1
C=CCN1C(=O)C(CC(=O)Nc2ccc(OC)cc2)N(Cc2ccco2)C1=S (configuration not stated)	48	96*	6	0.5	0
Cc1cc(C)nc(NS(=O)(=O)c2ccc(Br)s2)c1	16	52*	5	0.8	0.5
c1cc(-c2ccncc2)ccn1	.	.	4	.	.
COc1ccc(S(=O)(=O)NC(C)C(=O)Nc2ccccc2F)cc1 (configuration not stated)	3	43	17	1	0.6
Cc1cc(C)nc(NS(=O)(=O)c2ccc(N/C=C/C(=O)c3ccc(Cl)c(Cl)c3)cc2)n1	.	.	44*	.	.
COc1ccc(CNC(=O)/C=C/c2cc([N+](=O)[O-])ccc2OC(F)F)cc1OC	-108	29	12	2.1*	0.7
O=C(Nc1ccccc1)N(Cc1ccccc1)Cc1ccccc1	28	3	10	0.7	1
Cc1nc(C)c(C(=O)NNS(=O)(=O)c2ccc([N+](=O)[O-])cc2)s1	.	.	26	.	.
COC(=O)/C=C1/N/C(=N\c2nc(C)cc(C)n2)N(c2cccc(C)c2)C1=O	.	.	20	.	.
C=CCn1c(SCC(=O)NCc2ccccc2)nnc1-c1ccccc1O	74*	71*	20	0.3	0.3
CCOC(=O)Cn1c(=O)oc2cc(S(=O)(=O)N(CCN(C)C)Cc3ccccc3)ccc21	9	-4	8	0.9	1
O=C(NCCc1cccs1)C1CC(c2cccc([N+](=O)[O-])c2)=NO1 (configuration not stated)	-16	28	8	1.2	0.7
O=C(NCc1ccc(N2CCCC2=O)cc1)c1cnccn1	-2	15	1	1	0.8
CCCCCCOc1cccc(N)c1	35	64*	18	0.6	0.4
Cc1ccc(N/C=C(\C#N)c2ccc(OCCCF)cc2)cc1	23	20	5	0.8	0.8
CCOc1ccc(NC(=O)CCNS(=O)(=O)c2ccc(Br)s2)cc1	-41	7	5	1.4	0.9
O=C(CNc1ccc(C(F)(F)F)cc1[N+](=O)[O-])OCC(=O)c1ccccc1	55*	39	3	0.4	0.6
Cc1ccc(S(=O)(=O)NC2=C(N3CCN(Cc4ccccc4)CC3)C(=O)c3ccccc3C2=O)cc1	63*	-5	4	0.4	1.1
Cc1ccc(NC(=O)CSc2nnc(-c3ccco3)c(-c3ccco3)n2)cc1	95*	98*	4	0	0
COc1cccc(C(=O)Nc2cccc(OCC(=O)O)c2)c1	36	70*	7	0.6	0.3
CC1(C)CC(NC(=O)COc2ccc3ccccc3c2)CC(C)(C)N1	18	14	21	0.8	0.9
Cc1ccc(C(=O)NC(=S)Nc2ccc3c(c2)OCCO3)c(C)c1	-79	-4	5	1.8	1
